# Mtb hypoxia rep = inhibitors of hypoxia-regulated fluorescent reporter in Mycobacterium tuberculosis. actives 0.1% (n = 300,000). AID 1159583. fluorescence inhibition, % (concentration not given with the values). M. tuberculosis hypoxia-regulated fluorescent reporter, fluorescence; in the data active means fluorescence inhibition mostly above about 23%, no sharp cut-off; inactive means mostly below about 17%
# RecA intein inh = inhibitors of M. tuberculosis RecA intein splicing; actives 0.75% (n = 290,000); AID 2221; P9WHJ3; cell-free RecA intein splicing, fluorescence; inhibition, % (no concentration beside the values); in the data active means inhibition above about 30%;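 further: 0% = vehicle wells and 100% = reference inhibitor control wells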
# Target sequence (P9WHJ3 whole entry, looked up): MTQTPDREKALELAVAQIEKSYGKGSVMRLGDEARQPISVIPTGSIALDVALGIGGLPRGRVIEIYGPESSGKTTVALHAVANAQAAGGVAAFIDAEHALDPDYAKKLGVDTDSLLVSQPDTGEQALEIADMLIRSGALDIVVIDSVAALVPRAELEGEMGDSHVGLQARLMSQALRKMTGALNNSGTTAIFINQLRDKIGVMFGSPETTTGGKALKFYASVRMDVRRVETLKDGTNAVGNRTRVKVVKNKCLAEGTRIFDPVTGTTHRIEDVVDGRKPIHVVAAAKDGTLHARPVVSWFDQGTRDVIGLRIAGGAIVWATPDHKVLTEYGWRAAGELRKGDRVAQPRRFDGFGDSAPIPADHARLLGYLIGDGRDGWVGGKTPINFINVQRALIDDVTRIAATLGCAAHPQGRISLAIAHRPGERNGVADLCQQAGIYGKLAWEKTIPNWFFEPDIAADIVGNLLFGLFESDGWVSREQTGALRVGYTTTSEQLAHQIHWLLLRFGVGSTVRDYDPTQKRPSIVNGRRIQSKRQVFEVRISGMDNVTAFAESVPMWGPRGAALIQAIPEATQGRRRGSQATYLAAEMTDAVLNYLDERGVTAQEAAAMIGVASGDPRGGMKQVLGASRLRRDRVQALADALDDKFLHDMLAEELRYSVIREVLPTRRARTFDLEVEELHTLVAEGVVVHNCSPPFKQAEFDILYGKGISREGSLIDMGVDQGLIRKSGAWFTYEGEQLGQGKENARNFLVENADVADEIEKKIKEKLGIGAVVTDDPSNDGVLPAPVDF
# Mtb betalactam = beta-lactam sensitization of Mtb H37Rv; M. tuberculosis H37Rv growth with meropenem, percent inhibition; inhibition, % at 25 µM; actives 0.27% (n = 330,000); AID 434955;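 further: growth measured after seven days incubation then overnight dye step; 0% = bacteria only wells and 100% = bacteria with antibiotic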
# UGM FP inh = Mtb UDP-galactopyranose mutase inhibition; actives 0.06% (n = 320,000); P9WIQ1; AID 504406; inhibition, % at 10 µM; purified UGM, fluorescence polarization probe displacement; in the data active means inhibition above about 10%, passing the limit was not always enough
# Rv3671c protease = inhibits the M. tuberculosis serine protease Rv3671c; actives 0.048% (n = 320,000); AID 2606; inhibition, % at 5.96 µM; in the data active means inhibition above about 38%;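 further: extracellular domain of Rv3671c used as enzyme; 0% = enzyme with DMSO and 100% = no enzyme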
# GFP chromo cs = counter-screen GFP chromophore formation inhibition; actives 83% (n = 2,100); EC50, µM; shares compounds with RecA intein inh; cell-free GFP chromophore formation, fluorescence
# The depositor's hits bear a star; u = inconclusive; x = no result given. Shown are actives, neighbours in structure and some others; about 0.77% of the full set was active somewhere. Unless noted, how the calls were made is not given here.
SMILES,Mtb hypoxia rep,RecA intein inh,Mtb betalactam,UGM FP inh,Rv3671c protease,GFP chromo cs
COc1ccc(OC)c(Nc2nnc(C)c(=O)[nH]2)c1,-9,0,0,1,11,x
CCN(CC)C(=O)c1ccc2c(c1[N+](=O)[O-])C(=O)c1ccccc1C2=O,x,42*,-8,1,11,>38
COc1cc(N=Nc2cccc(S(N)(=O)=O)c2)c2ccccc2c1N,4,45*,20,-2,-6,33*
O=C(Cn1ncc(Cl)c(Cl)c1=O)c1ccc(Cl)cc1,-1,13,90,1,-5,x
CCOC(=O)c1ccc(NC(=O)c2nc(S(=O)(=O)Cc3ccccc3)ncc2Cl)cc1,x,27,3,1,-34,x
CC(=O)N(C1=C(N2CCOCC2)C(=O)c2ccccc2C1=O)c1ccc(C(=O)O)cc1,16,61*,23,2,-53,20*
CCC1=C(OC(=O)N(CC)CC)N2C(=O)OC(=NCC3CC3)[C@]2(Cc2ccccc2)C2C1=CCC1C(=O)N(C)C(=O)C12 (some centres not stated),6,x,x,x,x,x
Cn1c(SCC(=O)NCC2CCCO2)ncc(C(=O)Nc2ccc(Cl)cc2)c1=O (configuration not stated),7,54*,74,-1,4,>38
CCOC(=O)CC1=NN(c2ccccc2)C(=O)/C1=C\c1ccc(OC)cc1OC,x,47*,2,-2,1,0.41*
COC(=O)CC1c2cc(F)ccc2S(=O)(=O)N1c1ccc(N(C)C)cc1 (configuration not stated),14,x,x,x,x,x
CCCc1[nH]nc2c1C(c1ccc(OC)cc1OC)C(C#N)=C(N)O2 (configuration not stated),8,79*,9,-2,-2,17*
O=C(Nc1nccs1)C1CC=CC2CCN(Cc3ccccc3)C(=O)C21 (configuration not stated),10,x,x,x,x,x
CCN1C(Nc2ccccc2)=NCC1Cc1ccccc1 (configuration not stated),0,x,x,x,x,x
CC1(C)N=C(SCC(=O)Nc2ccc(Cl)cc2)C(c2ccccc2)=N1,4,x,2,2,-9,x
Cc1[nH]ccc(=O)c1OCc1c(Cl)cccc1Cl,-11,2,-5,-3,5,x
CC(C)(C)c1cc[n+](C2=C([O-])c3ccccc3C(=O)/C2=N\S(=O)(=O)c2cccs2)cc1,10,78*,-3,1,-68,0.96*
N#CC1=C(N)C(C#N)(C#N)C(c2cccnc2)C2CN(C(=O)OCc3ccccc3)CC=C12 (configuration not stated),7,45*,-10,2,-1,4.4*
CC(C)CC(CO)Nc1nc(Nc2cccc(Cl)c2)c2ncn(C(C)C)c2n1 (configuration not stated),0,x,x,x,x,x
CCCNC(=O)N1C2CCC1C(C(=O)OC)=C(c1ccc(-c3ccccc3)c(F)c1)C2 (configuration not stated),1,x,x,x,x,x
CC(C)C[C@H]1C(=O)N2CCC[C@H]2[C@]2(O)O[C@](NC(=O)[C@@H]3C=C4c5cccc6[nH]c(Br)c(c56)CC4N(C)C3)(C(C)C)C(=O)N12 (some centres not stated),x,56*,0,0,0,>38
Fc1cccc(CSc2nnc3c(n2)[nH]c2ccccc23)c1,-4,1,-3,0,-16,x
CCOC(=O)C1C2COc3ccc(C)cc3C2N2C(=O)c3cc(C)ccc3NC(=O)[C@@]12C (some centres not stated),8,x,x,x,x,x
CCN(CC)C(=O)c1cccc2c1C(=O)c1ccccc1-2,3,x,-1,-1,3,x
COc1ccccc1NC(=O)C1=C(C)Nc2nnnn2C1c1ccncc1 (configuration not stated),4,39*,-6,1,-2,>38
O=c1[nH]c(Nc2ccccc2)cc2ccccc12,x,64*,2,-5,-139,u
COc1cc(C2CC=C(C(=O)O)C(c3ccccc3)N2S(=O)(=O)c2ccc(C)cc2)cc(OC)c1OC (configuration not stated),10,x,x,x,x,x
CC1CN(C(C)CO)C(=O)c2cccc(NS(=O)(=O)c3ccccc3)c2OC1CN(C)C (configuration not stated),21,x,x,x,x,x
CC1CN(C(C)CO)C(=O)c2cccc(NC(=O)c3cnccn3)c2OC1CN(C)S(=O)(=O)c1ccc(F)cc1 (configuration not stated),6,x,x,x,x,x

# Screens deposited in PubChem by several laboratories.
